According to the supplement of paper PMC6555819:

What was measured:
Assay in all cases: PBM binding z-score (relative to random genomic background probes); higher = stronger binding; sequences stand for … in GC…GCGATTGACAGCGTAGAATGAAGG
[1] = tested on: RARb homodimer (NR concentration 270 nM)
Outline: (§1)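 Binding z-scores were set against random background probes. The data came from custom Agilent 4×180K protein-binding microarrays carrying double-stranded probes with 34-nt variable regions, incubated 1 h with ligand-free nuclear receptor dimers. Partner-specific antibodies detected binding, and scanned fluorescence was regression-normalized.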

[2] = tested on: RARg:RXRa (NR concentration 270 nM, RXRa partner concentration 90 nM)
Outline: as §1

[3] = tested on: RARg homodimer (NR concentration 270 nM)
Outline: as §1

[4] = tested on: RXRa DBDmut IVT, anti-RXR (DBD mutation: RXRa K156A/R161A, NR concentration 90 nM)
Outline: as §1

[5] = tested on: RXRa homodimer (NR concentration 180 nM)
Outline: as §1

[6] = tested on: THRa:RXRa (NR concentration 90 nM, RXRa partner concentration 90 nM)
Outline: as §1

[7] = tested on: THRa homodimer (NR concentration 90 nM)
Outline: as §1

[8] = tested on: VDR homodimer (NR concentration 270 nM)
Outline: as §1

Row | Sequence | PBM binding z-score [1] | PBM binding z-score [2] | PBM binding z-score [3] | PBM binding z-score [4] | PBM binding z-score [5] | PBM binding z-score [6] | PBM binding z-score [7] | PBM binding z-score [8]
1 | ATATCTAGGTAACCAAGTTCAGTGAATGCCGAAC | 1.55 | 0.963 | 0.923 | 0.824 | 0.83 | 1.58 | 0.613 | 2.63
2 | TGAATGAGGTTATAAGATCAGGGGACGTTGCAAA | 0.854 | 1.51 | 0.975 | 1.3 | 2.02 | 2.1 | 0.619 | 1.21
3 | GATGCTAGGTCAGGTTGGTCAGCTAACGGGTACG | 3.1 | 2.37 | 3.92 | 0.468 | 1.16 | 1.92 | 0.898 | 0.958
4 | ACTAGCAGGCCAAGGGGCACTCAAGATTAGTCCG | 0.873 | 0.423 | 0.766 | -0.00995 | 0.366 | 0.0441 | -0.582 | 0.169
5 | CCGACTGGGGCAAGGTTACCATAACGCACAGCCA | 1.33 | 1.31 | 1.39 | -0.473 | 1.34 | 1.33 | 0.342 | -0.0373
6 | CAGCCTAGGTCAGGGCCATTATAGGAGGAACGTT | 2.66 | 3.08 | 4.01 | 0.265 | 1.84 | 2.07 | 0.505 | -0.15
7 | CCTAGTTGGTCAGGAGCTCACACACCGGATATGA | 0.161 | 0.446 | 0.601 | -0.0483 | 0.0648 | -0.298 | -0.103 | 0.545
8 | GATACCGGGTCAAGGCCAGAGTACGCGTATTGAT | 3.05 | 4.34 | 3.93 | 0.478 | 4.58 | 3.49 | 1.25 | 1.07
9 | GCGACTGGGGCACCAGCAGGTTACCATAACTTAA | 0.971 | 1.13 | 0.678 | -0.795 | 0.401 | 1.07 | -0.0837 | -0.699
10 | CGAACTAGGTCATCCAGGATAGTGAATACATTGA | 3.03 | 3.82 | 4.37 | 2.18 | 2.75 | 3.26 | 1.49 | 0.935
11 | ATCTCTAGGTAGCAAGTTCAGTGAAAGAGAGGAC | 1.48 | 0.743 | 0.963 | 0.543 | 0.352 | 0.972 | 0.46 | 2.36
12 | TCTATTAGTTGAGTAGGGCAACCGAAACAGCGGA | 0.153 | 0.16 | 0.294 | 0.368 | 0.116 | -0.257 | -0.445 | -0.411
13 | TTAGCAAGGTGAGCTGAGGTCGTTGATCCAACTC | 1.52 | 1.03 | 0.726 | -0.339 | 1.13 | 4.75 | 1.97 | 2.37
14 | TCTTTTAGATCAGCAGGTTAAGAAAGCTGGCCAA | 0.0082 | 0.209 | 0.197 | 1.02 | 0.581 | 0.357 | -0.515 | 0.00166
15 | CGTCCAAGGCCAAGGTCAGTGAAAGAGACTCGAA | 3.42 | 2.86 | 3.7 | 1.31 | 1.83 | 2.87 | 1.51 | 0.947
16 | CAGCCTAGGTCAGGGACAGTATAGGAGGAACGTT | 2.6 | 3.02 | 3.8 | 0.364 | 1.77 | 2.37 | 0.952 | 0.0373
17 | CAGCCTAGGTCATGGCCAGTATAGGAGGAACGTT | 3.01 | 4.38 | 4.94 | 1.17 | 3.32 | 2.93 | 0.965 | 0.197
18 | CTACCAAGGTGAACAAGATCGTTGATTACTATTC | 0.653 | 0.951 | 0.995 | 0.225 | 0.874 | 1.66 | 0.798 | -0.0814
19 | CCGACTAGGGCAGAAAGGTTACCATACCATCCGG | 2.4 | 1.99 | 1.91 | -0.271 | 1.92 | 1.21 | -0.493 | -0.0974

Row | Sequence | PBM binding z-score [1] | PBM binding z-score [2] | PBM binding z-score [3] | PBM binding z-score [4] | PBM binding z-score [5] | PBM binding z-score [6] | PBM binding z-score [7] | PBM binding z-score [8]
20 | CAAACTCGGTCAAAGGTCAAAGTCGAGCCAACCA | 5.08 | 8.4 | 6.7 | 2.48 | 9.27 | 4.33 | 1.31 | 3.31
21 | CCTCGGAGGACAACAGGAGGTCAGACCTGCCAGA | 3.55 | 3.39 | 3.43 | 0.289 | 1.93 | 2.83 | 1.02 | 1.25
22 | ATCGAAAGGTCGACGAGGTGAGCATACACCGTTT | 2.94 | 4.4 | 4.53 | 1 | 4.49 | 3.75 | 1.18 | 0.518
23 | ACTGGCAGGCCAAGGGTCACTCAAGATTAGTCCG | 3.66 | 4.14 | 3.64 | -0.0715 | 3.95 | 2.71 | 0.159 | 1.11
24 | GCATATAGGTAATACAACGTGAAAGTCCGATTGT | -0.603 | 0.114 | 0.451 | 0.181 | 0.119 | -0.366 | -0.557 | -0.205
25 | ATATGTAGGTTAGCTGGTGTCATTCAGACTAGGC | 0.884 | 0.888 | 0.979 | 0.243 | 0.936 | 2.52 | -0.1 | 0.617
26 | CCTACTGGGCCATCAGGGCATTGATATCAACGTT | 0.404 | 0.0558 | 0.438 | -0.959 | -0.308 | 0.292 | -0.276 | -0.114
27 | ATCGCTAGGTAAGACTCAGTTCAGTGAAGAACGC | -0.147 | -0.35 | -0.262 | -0.408 | -0.428 | 0.249 | -0.192 | 0.334
28 | ATCGAAAGGTGGTGAGGTGAGTATACAGAAAGGC | 1.13 | 0.717 | 0.846 | -0.654 | 0.748 | 1.8 | 1.23 | 0.366
29 | CTCGAAAGGTCGGTTGAGGAGAGTATACGGATAA | 1.66 | 2.45 | 2.43 | 0.577 | 1.74 | 4.2 | -0.262 | 0.602
30 | GCGACTGGGGCAAAGCAGCTTACCATAAGGTTGG | -0.0781 | -0.172 | 0.112 | -0.131 | -0.267 | -0.139 | -0.756 | -0.658
31 | AGAATGAGGATATTAAGATCAGGGAATTGCGGTC | -0.295 | 0.0101 | 0.354 | 0.0131 | 0.0885 | 0.447 | -0.112 | 0.17
32 | TCGAGTAGGTTACCAATGGGGCATTAAGCTTTCT | 0.561 | 0.966 | 0.213 | 0.338 | 0.336 | -0.0215 | -0.627 | -0.636
33 | TCTCGGAGGACACGAAAGGACAGAGCTCGACATC | 1.82 | 1.33 | 2.48 | 0.518 | 0.152 | 2.23 | 0.669 | -0.424
34 | CCTAGCAGCCCAGGGTCACTCAAGCATTTCGCTT | 2.69 | 2.9 | 2.45 | 0.289 | 3.38 | 2.77 | 1.13 | 1.33
35 | TTACCAAGGTGCAAGGTCGTTGATGCACGCCTTG | 1.21 | 0.66 | 0.411 | 1.33 | 1.54 | 1.62 | 0.68 | 2.9
36 | CAGCCTAGGTCAGGGCCTGTATAGGAGGAACGTT | 2.38 | 2.68 | 3.88 | -0.731 | 1.46 | 1.88 | -0.108 | -0.924
37 | TAGCCTAGGTAAGATCGGGCCAGTATACGCTATA | -0.638 | -0.26 | -0.321 | -1.17 | -0.364 | 1.37 | -0.927 | -0.857
38 | TCTAGCAGGCCAGAGGGTCACTCGAGAGGTACGG | 2.65 | 2.47 | 2.33 | 0.0685 | 2.58 | 1.37 | -0.427 | 0.163

Row | Sequence | PBM binding z-score [1] | PBM binding z-score [2] | PBM binding z-score [3] | PBM binding z-score [4] | PBM binding z-score [5] | PBM binding z-score [6] | PBM binding z-score [7] | PBM binding z-score [8]
39 | TTACCAAGGTGCGCTGAGGTCGTTGATCCAACTC | 1.13 | 0.294 | -0.0595 | 1.12 | 0.936 | 3.59 | 1.87 | 3.64
40 | ATCTCTAAGTAAAAGTTCAGTGAATCCCGAGGAT | 2.23 | 1.54 | 1.99 | 1.09 | 0.961 | 0.533 | -0.127 | 1.62
41 | CCTACTGGGCCATCAGGACATTGATATCAACGTT | 0.152 | 0.263 | 0.554 | -0.317 | -0.395 | 1.41 | 1.27 | 0.257
42 | ACAATGAGGTTATACGTAGATCAGGGAAGAAAGT | 0.975 | 1.89 | 1.55 | 2.02 | 2.16 | 2.13 | 0.593 | 1.28
43 | TTACCAAGGTGAAGGTGGTTGATCCCTCTGTAGA | 0.653 | 0.26 | 0.431 | -0.51 | 0.689 | 1.78 | 0.829 | -0.454
44 | TCAGATAGGTAAACAGGTGAAAGTCCGTAAGTTA | 0.841 | 0.678 | 0.219 | 1.48 | 1.01 | 0.664 | 0.307 | 0.407
45 | ATATGTTGGTTAAGGGTCATTCAGGTTGGTTCGC | 3.84 | 4.07 | 3.25 | 2.11 | 4.9 | 3.25 | 2.24 | 4.89
46 | CCGTCTGGGGCAAAGGTTACCATACTCAGTACGA | 2.21 | 3.55 | 1.87 | 0.589 | 3.51 | 1.74 | -0.0764 | -0.106
47 | GCGACTGGGGCATCAGCAGGTTACCGTAACTTAA | 1.14 | 0.702 | 0.193 | -0.433 | 0.309 | 1.03 | -0.152 | -0.576
48 | CCTACTGGGCCAAGGTCATTGTTCAGTCAAAGCA | 3.27 | 3.46 | 2.71 | 1.59 | 2.91 | 3.45 | 2.72 | 3.17
49 | CTCGAAAGGTCGTGCTCAGGTGAGTGTACCAAAC | 3.22 | 5.21 | 4.01 | 2.21 | 4.95 | 4.11 | 1.21 | 1.26
50 | AGAATGAGGTTACCAAAGATCAGGGGAACGCTTG | 1.08 | 2.1 | 1.75 | 1.25 | 2.79 | 2.87 | 0.753 | 0.0393
51 | AGTCAAAGTTCACTAGGTAACGCAAGATTCAGCT | 3.66 | 5.13 | 6.21 | 4.25 | 4.24 | 2.08 | 0.154 | 3.32
52 | CCTTACGGGTCAACGTTATAGCACGGGTGGTACG | 3.19 | 4.85 | 4.64 | 0.494 | 5.03 | 2.36 | -0.182 | 0.692
53 | TCTGCTAGGTCAGTTGGTCAGCTGACGAGCTGCC | 2.33 | 2.98 | 4.14 | 0.382 | 0.854 | 1.31 | -0.308 | -1.1
54 | CCTAGTTGGTCAGGAGGTCACGCACCGGATATGA | 4.9 | 5.68 | 4.98 | 0.815 | 5.93 | 3.94 | 2.78 | 2.71
55 | CCTTACGGGTCACGAGGTTTTAGCACGACGAGCG | 3.71 | 5.63 | 5.4 | 1.57 | 6.87 | 3.12 | 0.658 | 1.4
56 | ACTATTAGTTGACTTAGGTCAACCGATACGACGC | 3.31 | 2.8 | 2.9 | 1.07 | 2.17 | 3.47 | 2.98 | 1.41
